# Measured values published in PubChem BioAssay (NCATS).
# Inconclusive results are not listed. The source made the active and inactive calls. Unless noted, how the calls were made is not given here.
# Legend:
# [1] = qHTS profiling of the MIPE4 collection as inhibitors of Plasmodium falciparum (3D7) proliferation (AID 743344);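 further: scaled between DMSO vehicle wells and 0.29 µM artemisinin as full inhibition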; settings: P. falciparum 3D7 in erythrocytes, SYBR Green DNA fluorescence, 72 h; at 28.5 µM unless noted
# Summary of the method: (§1)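 Parasite DNA was quantified by SYBR Green I fluorescence (ex 485, em 535 nm) after overnight lysis in saponin/Triton buffer at room temperature. Cultures at 0.3% parasitemia and 2.5% hematocrit were first exposed to compound for 72 h at 37 C; signals were normalised to artemisinin (0.29 uM) and vehicle wells.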
# [2] = qHTS profiling of the MIPE4 collection as inhibitors of Plasmodium falciparum (DD2) proliferation (AID 743345); settings: P. falciparum Dd2 in erythrocytes, SYBR Green DNA, 72 h; at 28.5 µM unless noted
# Summary of the method: as §1
# [3] = qHTS profiling of the MIPE4 collection as inhibitors of Plasmodium falciparum (DD2) proliferation (Rep 2) (AID 743346); settings: P. falciparum Dd2 in erythrocytes, SYBR Green DNA, 72 h; at 28.5 µM unless noted
# Summary of the method: as §1
# [4] = qHTS profiling of the MIPE4 collection as inhibitors of Plasmodium falciparum (HB3) proliferation (AID 743347);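 further: plate controls were DMSO vehicle wells for no effect and artemisinin wells for full effect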; settings: P. falciparum HB3 in erythrocytes, SYBR Green DNA, 72 h; at 28.5 µM unless noted
# Summary of the method: as §1
# [5] = High-throughput drug toxicity screening in the BPDCN cell line Gen2.2 (AID 1224824); settings: Gen2.2 BPDCN cells; at 45.8 µM (top of the series) unless noted;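 further: cells exposed to compounds for 48 h before reading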
# Summary of the method: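 Readout is ATP luminescence from Gen2.2 cells after two days of drug exposure in serum-containing medium at 37 °C. Values express percent activity, with vehicle defining full signal and 9.2 uM bortezomib defining zero.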
# [6] = High-throughput drug toxicity screening in the BPDCN cell line Cal-1 (AID 1224825); settings: Cal-1 BPDCN cell viability, qHTS; at 45.8 µM (top of the series) unless noted
# Summary of the method: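 Viability of the BPDCN line Cal-1 is measured as ATP-based luminescence (CellTiter-Glo) following 48 h incubation with compounds. Percent activity uses DMSO-treated wells as 100% and 9.2 uM bortezomib as 0%.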
# [7] = qHTS assay for measurement of the activity of small molecule inhibitors on Zika virus induced Caspase-3 activity in human iPSC derived neural progenitor cells (hNPCs) (AID 1224857; active means well fitted inhibition curve with a large enough effect; further: nearly all actives have a fitted effect of over 65% in size; further: potency means the concentration at half of the fitted maximal effect)
# Summary of the method: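 In medium with heparin 2 ug/ml and cyclopamine 2 uM, hNPCs (350 cells/well) received compound for one hour and then Zika virus at 2 FFU/cell; caspase activity was measured by Caspase-Glo 3/7 luminescence 6 h post-infection.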
# [8] = qHTS assay for measurement of the activity of small molecule inhibitors on Zika virus induced Caspase-3 activity in human astrocytoma cells (AID 1224859; active means well fitted inhibition curve with a large enough effect; further: potency means the concentration at half of the fitted maximal effect)
# Summary of the method: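 A cell-based luminescent caspase-3/7 assay used SNB-19 cells infected with ZIKV (2 FFU/cell) for 6 h following 1 h compound pretreatment.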
# [9] = qHTS Screen of the MIPE 4.0 Collection Against Ewings Sarcoma (RDES) (AID 1259252; active means well fitted inhibition curve with a large enough effect; further: nearly all actives have a fitted effect of over 35% in size; further: potency means the concentration at half of the fitted maximal effect)
# Summary of the method: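 Here, cells in 5% FBS RPMI were exposed for two days (48 h) to compound dilutions added four hours after plating. ATP-based CellTiter-Glo luminescence measured viability, normalized to vehicle and no-cell blanks.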
Structure (SMILES),"parasite growth, % of DMSO control [1] [%]","parasite growth remaining, % of DMSO control (lower = more inhibition) [2] [%]","parasite growth, % of control (lower = inhibition) [3] [%]","growth, % of control [4] [%]","cell viability, % of control (lower = more cytotoxic) [5] [%]",viability (% of control) [6] [%],Potency [7],Potency [8],Potency [9]
CCOC(=O)N1c2ccc(C(F)(F)F)cc2[C@@H](N(Cc2cc(C(F)(F)F)cc(C(F)(F)F)c2)C(=O)OC)C[C@H]1CC,6.27,7.82,14.4,3.55,115,91.9,inactive,inactive,23.5 µM (active)
Cc1ccccc1C(C(=O)NC1CCCCC1)N(C(=O)CNc1ccc(C#N)cc1)c1cccc(F)c1 (stereo unspecified),145,93.3,75.5,530,161,128,inactive,inactive,inactive
Nc1[nH]nc2nnc(-c3c(-c4ccccc4)nn4ccccc34)cc12,25,97,46.8,26,5.31,6.85,inactive,inactive,5.9 µM (active)
NS(=O)(=O)c1ccc(Nc2nc(OCC3CCCCC3)c3[nH]cnc3n2)cc1,17.4,13.9,24.8,11,12,9.86,inactive,inactive,5.9 µM (active)
Cc1cc(-c2ncc(CC(=O)Nc3ccc(-c4cnccn4)cn3)cc2C)ccn1,36.5,87.9,71.8,52.1,267,97,inactive,inactive,16.6 µM (active)
C=C1c2cccc(O)c2C(O)=C2C(=O)[C@@]3(O)C(O)=C(C(N)=O)C(=O)[C@@H](N(C)C)[C@@H]3[C@@H](O)[C@H]12,23.7,36.4,24.1,15.6,88.8,94.6,inactive,inactive,20.9 µM (active)
Cn1c(=O)c(Oc2ccc(F)cc2F)cc2cnc(NC3CCOCC3)nc21,25.1,86.4,48.3,35.7,178,93.3,inactive,inactive,inactive
CCOC(=O)[C@H]1O[C@H]1C(=O)N[C@@H](CC(C)C)C(=O)NCCC(C)C,15.6,12.9,15.6,4.47,74.8,95,inactive,inactive,inactive
COc1cc(C=CC(=O)O)ccc1O,88.4,95,98.9,82.4,105,96.5,inactive,inactive,inactive
CC1(C)[C@H]2CC[C@]3(C)[C@@H](C(=O)C=C4[C@@H]5C[C@@](C)(C(=O)O)CC[C@]5(C)CC[C@]43C)[C@@]2(C)CC[C@@H]1O,93.2,98.1,84.9,87.6,139,111,inactive,inactive,inactive
CCc1cccc(CC)c1NC(=O)N1Cc2[nH]nc(NC(=O)c3ccc(N4CCN(C)CC4)cc3)c2C1,19,82.8,21.6,6.85,146,12.8,inactive,inactive,5.9 µM (active)
COc1ccc(C=CC(=O)Nc2ccccc2C(=O)O)cc1OC,24.6,90.5,48.9,32,188,104,2.64 µM (active),2.64 µM (active),inactive
Fc1ccc(C(c2ccc(F)cc2)N2CCN(CC=Cc3ccccc3)CC2)cc1,6.36,14.4,44.1,5.16,18.7,30.9,inactive,inactive,inactive
Cc1ccc(NC(=O)c2cccc(N(C)C)c2)cc1NC(=O)c1ccc(O)cc1,35.6,87.3,55.2,31.2,81.9,5.55,inactive,inactive,0.118 µM (active)
NC[C@H]1O[C@H](O[C@@H]2[C@@H](O)[C@@H](O[C@H]3O[C@H](CO)[C@@H](O)[C@H](N)[C@@H]3O)[C@H](N)C[C@@H]2N)[C@H](O)[C@@H](O)[C@H]1O,96.1,100,80.6,66.9,161,98.4,inactive,inactive,inactive
Cc1ccc2c(c1)c1c(n2CCc2ccc(C)nc2)CCN(C)C1,113,55.3,49.2,135,163,90.5,inactive,inactive,inactive
CC(C)(C)c1nc(-c2cccc(NS(=O)(=O)c3c(F)cccc3F)c2F)c(-c2ccnc(N)n2)s1,18.2,16.6,35,10.3,25.6,55.4,inactive,inactive,6.62 µM (active)
Nc1ncnc2c1ncn2[C@@H]1O[C@H](CO)[C@@H](O)[C@@H]1O,6.49,98,6.61,6.56,108,18.3,inactive,inactive,16.6 µM (active)
C[C@]12CC[C@@H]3c4ccc(O)cc4CC[C@H]3[C@H]1[C@@H](O)[C@@H](O)[C@H]2O,5.15,9.25,7.28,2.52,218,44.4,inactive,inactive,20.9 µM (active)
